AmpC detergent: qHTS Inhibitors of AmpC Beta-Lactamase (assay with detergent); AmpC hydrolysis of nitrocefin, absorbance 480 nm, 0.01% Triton; P00811; 370,000 compounds, 0.041% hits; Potency, µM (top dose mostly 114 µM), for the others: top-dose activity change, negative = inhibition, hits mostly inhibitors;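 further: 0% = no-compound wells and -100% = no-enzyme wells; nearly all actives have a fitted effect of over 25% in size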
Target sequence (P00811 whole entry, looked up): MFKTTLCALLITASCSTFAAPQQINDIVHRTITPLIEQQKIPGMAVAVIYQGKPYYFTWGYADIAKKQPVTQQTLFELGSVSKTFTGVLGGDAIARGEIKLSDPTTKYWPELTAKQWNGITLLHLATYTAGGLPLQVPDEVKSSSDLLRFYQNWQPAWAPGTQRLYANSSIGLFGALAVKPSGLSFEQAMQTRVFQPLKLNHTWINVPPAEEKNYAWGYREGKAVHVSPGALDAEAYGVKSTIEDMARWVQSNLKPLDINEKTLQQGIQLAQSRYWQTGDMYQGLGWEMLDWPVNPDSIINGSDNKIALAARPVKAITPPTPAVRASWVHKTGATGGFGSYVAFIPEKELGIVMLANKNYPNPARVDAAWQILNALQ
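AmpC (5.3 nM in the dispensed reagent) in 20 mM phosphate pH 7.0 with 0.01% (detergent screen) or 0.0001% Triton X-100 was preincubated with compounds for 15 min at room temperature. Nitrocefin was then added from an 800 uM solution, and hydrolysis was followed at 480 nm.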
RE007 growth inh: qHTS Assay for Inhibitors of the HIV-1 protein Vpr; S. pombe RE007 Vpr strain, BacTiter-Glo ATP luminescence, 24 h; 360,000 compounds, 0.21% hits; Potency, µM (top dose mostly 92.2 µM), for the others: at the top dose activity change, negative = less growth, usual class: inhibitors; AID 651644, 2012; active means well fitted falling curve with a large enough effect; inconclusive means small, poorly fitted or top-dose-only effect; inactive means no such curve, though single readings can be large or run the other way; further: on the % scale 0 is the no-effect control and ±100 the full control effect; nearly all actives have a fitted effect of over 50% in size
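Fission yeast strain RE007, carrying one chromosomally integrated HIV-1 vpr copy, was seeded at OD 0.01 in PMG+AL medium with 23 nL pinned compound. After 24 h at 30 °C and 99% humidity, viability was read by BacTiter-Glo luminescence.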
SARS PLP yeast: qHTS of Yeast-based Assay for SARS-CoV PLP | S. cerevisiae expressing SARS-CoV PLpro, growth rescue | Potency, µM (titrated, usually from 32.9 µM), for the others: at the top dose activity, positive = growth rescue, most hits filed as activators | 330,000 compounds, 0.19% hits; calls by dose curve; further: 0% is about no effect; nearly all actives have a fitted effect of over 55% in size
TbPYK inhibitor: qHTS of Trypanosoma Brucei Inhibitors | pyruvate kinase (Trypanosoma brucei), Q57TT1 | Potency, µM (top dose mostly 76.8 µM), for the others: top-dose activity, negative = inhibition, usual class: inhibitors | TbPYK enzyme, Kinase-Glo Plus ATP luminescence, 45 min | 410,000 compounds, 0.12% hits; further: on the % scale 0 is the no-effect control and ±100 the full control effect; nearly all actives have a fitted effect of over 50% in size
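ADP (130 uM final) triggers the TbPYK reaction after compound addition; incubation is 45 min at room temperature. Kinase-Glo Plus is then added and luminescence imaged. Normalized data are fitted to concentration-effect curves.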
AmpC inh no detg: qHTS Inhibitors of AmpC Beta-Lactamase (assay without detergent); AmpC nitrocefin hydrolysis, absorbance 480 nm, 0.0001% Triton; Potency, µM (top dose mostly 57.1 µM), for inactives: top-dose activity change, negative = inhibition, usual class: inhibitors; 330,000 compounds, 0.52% hits;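 further: plate controls were no compound for no effect and no enzyme for full effect; nearly all actives have a fitted effect of over 20% in size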
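AmpC (5.3 nM in the dispensed reagent) in 20 mM phosphate pH 7.0 with 0.01% (detergent screen) or 0.0001% Triton X-100 was preincubated with compounds for 15 min at room temperature. Nitrocefin was then added from an 800 uM solution, and hydrolysis was followed at 480 nm.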
Sm TGR block: qHTS Assay for the Inhibitors of Schistosoma Mansoni Peroxiredoxins; Schistosoma mansoni thioredoxin glutathione reductase (TGR), Q962Y6; purified TGR, DTNB reduction, TNB absorbance 405 nm; Potency, µM (series often up to 114 µM), without a hit: top-dose activity change, negative = inhibition, hits mostly inhibitors; 360,000 compounds, 3% hits; AID 485364, 2010; further: on the % scale 0 is the no-effect control and ±100 the full control effect; nearly all actives have a fitted effect of over 60% in size
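Kinetic colorimetric format: TGR-catalysed, NADPH-driven DTNB reduction monitored via TNB absorbance. Enzyme dispensed at 20 nM; compound exposure 15 min at room temperature before reaction start.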
An asterisk follows results filed as active; u = inconclusive; x = not tested or not shown; [ ] = dose if it differs, or a comment. This is a sample that favours compounds with a hit; in the whole collection about 3.3% have one here. Unless noted, the call rests on the fitted dose curve; in most records, active means well fitted curve in the direction sought with a large enough effect; inconclusive means small, poorly fitted or top-dose-only effect, or another doubt; inactive means no such curve, though single readings can be large; an effect the other way counts as inactive or inconclusive. Potency means the concentration at half of the fitted maximal effect.

SMILES	AmpC detergent	RE007 growth inh	SARS PLP yeast	TbPYK inhibitor	AmpC inh no detg	Sm TGR block
CC1CCN(C(=O)/C(=C/c2ccccc2Cl)c2ccccc2)CC1	-6.0%	8.6%	-22.6%	0.8%	-6.7%	8.4%
COc1cccc(C(=O)Nc2cccc(C(=O)NC3=NN(c4c(Cl)cc(Cl)cc4Cl)C(=O)C3)c2)c1	-12.9%	-4.3%	-0.9%	-2.6%	17.8µM*	-2.1%
CCOc1cc(/C=N/NC(=O)c2cc(C)n(-c3ccc(F)cc3)c2C)ccc1O	-7.1%	-2.3%	-0.7%	-9.0%	u	56.2µM*
COc1ccc(N2C(=O)NC(=O)/C(=C/c3ccc([N+](=O)[O-])s3)C2=O)cc1	-2.4%	u	2.9%	12.6µM*	-33.9%	7.08µM*
Cc1ccc(NC(=O)c2ccc(-n3cccn3)c([N+](=O)[O-])c2)cc1	-4.2%	-8.7%	-26.5%	7.0%	-25.0%	u
COc1ccc(-n2c(-c3ccc(C)cc3)cc3c2CC(C)(C)CC3=O)cc1Cl	-0.6%	x	x	1.2%	x	4.8%
N#C/C(=C\c1ccc(OCc2ccccc2)cc1)C(N)=O	2.6%	1.0%	-8.6%	-21.7%	-8.8%	1.9%
CCOC(=O)c1c(N)n(Cc2ccco2)c2nc3ccccc3nc12	u	-4.1%	-3.2%	0.1%	1.2%	44.7µM*
O=C(CSc1nnc(-c2cnccn2)n1Cc1ccco1)c1ccccc1	-19.5%	0.1%[3.69 µM]	-0.4%	x	-9.6%	35.5µM*
N#CCc1ccc(C(=O)c2ccccc2F)s1	-3.1%	-12.1%	-0.3%	1.7%	0.794µM*	1.0%
O=C(C1CCN(S(=O)(=O)c2ccc(Br)s2)CC1)N1CCN(c2cccc(C(F)(F)F)c2)CC1	-7.0%	x	x	1.6%	x	8.3%
COC(=O)c1ccccc1NC(=S)NC(=O)COc1ccccc1	-3.2%	-10.7%	-6.2%	-0.7%	-26.5%	22.4µM*
Cc1ccc2nc(CN3CCN(C(=O)Nc4ccc(C)c(F)c4)CC3)oc2c1	12.4%	x	x	4.3%	x	0.6%
O=C(NC(=S)Nc1ccc([N+](=O)[O-])cc1)c1ccco1	x	3.3%	x	-0.3%	x	x
O=C(O)c1ccc(S(=O)(=O)N[C@H](Cc2ccc(C(F)(F)F)cc2)C(=O)O)cc1	5.9%	x	2.82µM*	x	-17.5%	5.6%
O=C(Nc1nc(-c2ccccc2)c(-c2ccccc2)o1)c1ccc(F)cc1	-9.6%	-14.8%	-21.3%	u	-49.7%	-16.5%
CCCc1cc(NCCCN(C)C)n2c(nc3ccccc32)c1C#N	-5.5%	x	-2.1%	2.3%	0.8%	39.8µM*
c1cnc2cc3c(cc2n1)[C@@H]1CNC[C@@H]3C1	x	x	x	-3.4%	x	x
Fc1cc2ncn(Cc3ccccc3)c2cc1F	u	13.4%	1.3%	-7.7%	-15.6%	56.2µM*
CC(=O)Nc1ccc(NC(=O)c2nc(S(=O)(=O)Cc3ccc(F)cc3)ncc2Cl)cc1	u	x	x	5.6%	x	3.16µM*
Cc1ccccc1NC(=O)c1cccc(NC(=O)c2ccco2)c1	4.8%	1.8%	-2.1%	-3.5%	-11.8%	7.2%
Cc1ccc(C(=O)NC(=S)NNS(=O)(=O)c2ccccc2)cc1	-0.7%	u	11.9%	-5.7%	-33.9%	12.6µM*
O=C1C(=O)c2c(C(=O)c3ccccc3)coc2-c2ccccc21	-0.4%	11.2µM*	-35.2%	-3.9%	-34.9%	u
CC(NC(=O)c1ccc(Cl)c(Cl)c1)c1ccc(-c2ccccc2)cc1 (stereo not given)	-11.2%	x	0.6%	-3.0%	-36.9%	4.8%
